{
  "source": "PubChem BioAssay AID504408",
  "about": "(Broad Institute, 2011)",
  "note": "Screen size: about 300,000 compounds; about 5,200 (1.7%) were called active.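 The calls were made as follows: active = mean replicate activation of at least 50% with a set share of replicates each reaching 50%; inconclusive = only one of those two conditions met; inactive = mean below 50% and too few replicates reaching it.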 For the sample, actives were picked, then their nearest neighbours and some compounds at random.",
  "data": [
    {"assay": "HSF-1 response element luciferase induction – NIH3T3-HGL cells, MG132 stress, luminescence, single point, primary screen (AID 504408);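 also: 0% = median of the neutral control wells and 100% = twice that signal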", "details": "NIH3T3-HGL HSF-1 luciferase reporter, MG132, 8 h; at 9 µM; hits give high values; 100% = twice DMSO control signal", "values": [
      {"smiles": "Cc1nc2ccccc2cc1C(=O)N/N=C/c1ccc([N+](=O)[O-])cc1", "activation": "10.7% (inactive)"},
      {"smiles": "Cc1ccc(Cc2nnc(SCC(=O)Nc3ccc(C)cc3C)[nH]c2=O)cc1", "activation": "0.586% (inactive)"},
      {"smiles": "CCOC(=O)C1=C(CSc2nccn2C)NC(=O)NC1c1ccc(OC)cc1", "note": "(stereo unspecified)", "activation": "30.7% (inactive)"},
      {"smiles": "COc1ccc(S(=O)(=O)NCCCc2ccccc2)cc1", "activation": "-30.2% (inactive)"},
      {"smiles": "Cn1cccc1C(=O)OCC(=O)c1ccc(Br)s1", "activation": "-97.9% (inactive)"},
      {"smiles": "COC(=O)c1sccc1NC(=O)COc1ccc(Cl)cc1", "activation": "65.1% (active)"},
      {"smiles": "O=C1Oc2ccccc2C(=O)/C1=C/c1ccccc1O", "activation": "-36.2% (inactive)"},
      {"smiles": "CCCCn1c(N)c(N(CC(C)C)C(=O)c2ccc(-n3c(C)ccc3C)cc2)c(=O)[nH]c1=O", "activation": "4.3% (inactive)"},
      {"smiles": "CCN(c1cccc(C)c1)S(=O)(=O)c1ccc(-c2coc(C)n2)cc1", "activation": "-1.05% (inactive)"},
      {"smiles": "Cc1cc(C)nc(SCC(=O)c2ccc(Cl)cc2)n1", "activation": "-1.86% (inactive)"},
      {"smiles": "Clc1ccc(Nc2ccc3ccccc3n2)cc1", "activation": "5.69% (inactive)"},
      {"smiles": "CCCCn1c(N)c(N(CCOC)C(=O)c2cccc(S(=O)(=O)N(C)c3ccccc3)c2)c(=O)[nH]c1=O", "activation": "0.234% (inactive)"},
      {"smiles": "Cc1cccc(NC(=O)C2CCCN(C(=O)NCc3ccccc3)C2)c1C", "note": "(stereo unspecified)", "activation": "23.5% (inactive)"},
      {"smiles": "Cc1cc(C)cc(OCC(=O)O/N=C(\\N)Cc2ccc([N+](=O)[O-])cc2)c1", "activation": "59.9% (active)"},
      {"smiles": "Cc1ccc(S(=O)(=O)N(Cc2cccc([N+](=O)[O-])c2)C(=O)N2CCN(C)CC2)cc1", "activation": "17.1% (inactive)"},
      {"smiles": "Cc1nn(C)cc1/C=N/NC(=O)c1sc2ccccc2c1Cl", "activation": "3.1% (inactive)"},
      {"smiles": "CSc1nc2ccc(NC(=O)c3c(F)cccc3F)cc2s1", "activation": "59.4% (active)"},
      {"smiles": "COc1cccc(C2Nc3cccc4cccc(c34)N2)c1", "activation": "1.58% (inactive)"},
      {"smiles": "CCN(CC)S(=O)(=O)c1ccc(-c2cn3ccc(C)cc3n2)cc1", "activation": "58.1% (active)"},
      {"smiles": "Cc1ccccc1N1CC(C(=O)Nc2ccc(S(=O)(=O)N3CCCC3)cc2)CC1=O", "note": "(stereo unspecified)", "activation": "9.12% (inactive)"},
      {"smiles": "COc1ccc2sc(N(CCCN(C)C)C(=O)c3ccc(S(=O)(=O)N(C)C4CCCCC4)cc3)nc2c1", "activation": "-14.5% (inactive)"},
      {"smiles": "O=C(COC(=O)c1ccccn1)NNC(=O)c1ccc([N+](=O)[O-])cc1", "activation": "5.44% (inactive)"},
      {"smiles": "O=C(c1ccc(NS(=O)(=O)c2ccc3[nH]c(=O)[nH]c3c2)cc1)N1CCCCC1", "activation": "12.7% (inactive)"},
      {"smiles": "COc1ccc(C2=NN(c3ccccc3)C(c3cccs3)C2)cc1", "note": "(stereo unspecified)", "activation": "50.9% (active)"},
      {"smiles": "COC(=O)[C@@]12CCCN1[C@H](c1ccc(-c3ccc(F)cc3)c(OC)c1)[C@H]1C(=O)N(C)C(=O)[C@H]12", "activation": "42.9% (inactive)"},
      {"smiles": "O=C(CSc1nnc(-c2c[nH]c3ccccc23)n1-c1ccc(F)cc1)NCc1ccco1", "activation": "58.5% (active)"}
    ]}
  ]
}
